Several values for one entry are separate records, joined by “and”; a condition that tells them apart may be missing. Equal entries are not always repeated. About 610 (9.5%) of roughly 6,400 compounds were called active. Cut-off read from the data, not from the text of the source: active = activity change below about -70%; inconclusive = no clear call, values can overlap the other calls; inactive = above that. For the sample, actives were picked, then their nearest neighbours and some compounds at random. More than one record can exist for a structure, and the calls need not agree.
Experiment: T. gondii ME49Luc in HeLa cells, luciferase assay, 72 h, no IFN-y (AID 1259421)
Details: stronger effect = lower value, concentration not given here
In the case of CC(=O)OCCN1C(=O)c2c(C)nc3ccc(S(=O)(=O)N4CCOCC4)cc3c2C1=O, the activity change, negative = inhibition is reported as -1.17% (inactive). In the case of O=C(c1ccc(OCCN2CCCCC2)cc1)c1c(-c2ccc(O)cc2)sc2cc(O)ccc12, the activity change, negative = inhibition is reported as -9.78% (inactive) and -5.73% (inactive). For COc1ccc(-c2cc(=O)c3c(O)cc(O)cc3o2)cc1, the activity change, negative = inhibition was 127% (inactive). In the case of COc1ccc(CCN(C)CCCC(C#N)(c2cc(OC)c(OC)c(OC)c2)C(C)C)cc1OC (stereo not drawn), the activity change, negative = inhibition is reported as 41.7% (inactive). For CCC(CC)C(c1ccc(Nc2nc3ccccc3s2)cc1)n1cncn1 (stereo not drawn), the activity change, negative = inhibition was 4.5% (inactive). In the case of COc1ccc(CNC(=O)c2cc(-c3cncc(C)c3)ncc2-c2nccs2)nc1OC, the activity change, negative = inhibition is reported as 3.2% (inactive). With CCC(CC)CC1(C(=O)Nc2ccccc2SC(=O)C(C)C)CCCCC1 the activity change, negative = inhibition was -68.8% (inactive). For COc1cccc(C=NC=Nc2cccc(OC)c2)c1, the activity change, negative = inhibition was 10.3% (inactive). With O=C(O)CCC(=O)O the activity change, negative = inhibition was -23.1% (inactive). With CNc1cc(OC)c(C(=O)NC2CCN(Cc3ccccc3)C2C)cc1Cl (stereo not drawn) the activity change, negative = inhibition was 3.06% (inactive). For C[C@@H](NC(=O)/C(C#N)=C\c1ccc(O)c(O)c1)c1ccccc1, the activity change, negative = inhibition was -3.05% (inactive). With CNc1cc2ncnc(Nc3cccc(Br)c3)c2cc1N the activity change, negative = inhibition was -8.12% (inactive). For COc1cc(/C=C/C(=O)O)cc(OC)c1O, the activity change, negative = inhibition was -2.18% (inactive). In the case of COc1ccc(S(=O)(=O)Nc2nnc(CC(C)C)s2)cc1, the activity change, negative = inhibition is reported as 16.5% (inactive). With O=C1c2ccccc2S(=O)(=O)N1CCCN1CCN(c2ncccn2)CC1 the activity change, negative = inhibition was 6.33% (inactive). In the case of CCCc1c(OCC(O)COc2ccc3c(=O)cc(C(=O)O)oc3c2CCC)ccc(C(C)=O)c1O (stereo not drawn), the activity change, negative = inhibition is reported as 10.3% (inactive) and -5.08% (inactive). With CC(C)NC[C@@H](C(=O)N1CCN(c2ncnc3c2[C@H](C)C[C@@H]3O)CC1)c1ccc(Cl)cc1 the activity change, negative = inhibition was 9.17% (inactive). For O=C1c2ccccc2C(Cc2ccnc(F)c2)(Cc2ccnc(F)c2)c2ccccc21, the activity change, negative = inhibition was 21.9% (inactive) and 12.1% (inactive). With Nc1nccc2c1ncn2[C@@H]1C=C(CO)[C@@H](O)[C@H]1O the activity change, negative = inhibition was -74.6% (active) and -68.5% (inactive). With C=CCN1CCN(c2nc3ccccc3nc2C#N)CC1 the activity change, negative = inhibition was -7.28% (inactive) and 5.54% (inactive). For CC(=O)NC[C@H]1CN(c2ccc(-c3ccc(CNCc4cn[nH]n4)cc3)c(F)c2)C(=O)O1, the activity change, negative = inhibition was -34.7% (inactive). For CCn1c(=O)[nH]c2cc(Cl)c(Cl)cc21, the activity change, negative = inhibition was -80.8% (active) and -78.6% (active). With NC(=O)CCC1NC(=O)C(Cc2ccccc2)NC(=O)C(Cc2ccc(O)cc2)NC(=O)CCSSCC(C(=O)N2CCCC2C(=O)NC(CCCN=C(N)N)C(=O)NCC(N)=O)NC(=O)C(CC(N)=O)NC1=O (stereo not drawn) the activity change, negative = inhibition was 7.89% (inactive). In the case of Nc1[nH]nc2nnc(-c3c(-c4ccccc4)nn4ccccc34)cc12, the activity change, negative = inhibition is reported as -19.2% (inactive). With CC(C)=CCc1c(O)cc2oc(C)cc(=O)c2c1O the activity change, negative = inhibition was 1.96% (inactive). With CC(C)OC(=O)OCOP(=O)(CO[C@H](C)Cn1cnc2c(N)ncnc21)OCOC(=O)OC(C)C the activity change, negative = inhibition was -84% (active). In the case of CN1C2CC[C@@H]1CC(OC(=O)[C@H](CO)c1ccccc1)C2 (stereo partly drawn), the activity change, negative = inhibition is reported as 5% (inactive). For C[C@]12CC[C@@H]3c4ccc(O)cc4CC[C@H]3[C@@H]1CC[C@@H]2O, the activity change, negative = inhibition was -81.4% (active) and -83.1% (active). For CNC(=O)c1cc(COc2nnc(Nc3ccc(Cl)cc3)c3ccoc23)ccn1, the activity change, negative = inhibition was -9.12% (inactive). With COc1cc([C@@H]2[C@H]3CO[C@@]4(O)C(=O)[C@@H]2C=C([C@H]2Oc5cc(O)cc(O)c5C(=O)[C@@H]2O)[C@@H]34)ccc1O the activity change, negative = inhibition was -0.383% (inactive). With C=C1c2cccc(O)c2C(=O)C2C(=O)[C@]3(O)C(=O)C(C(N)=O)C(=O)[C@@H](N(C)C)[C@@H]3[C@@H](O)[C@H]12 (stereo partly drawn) the activity change, negative = inhibition was -67.5% (inactive) and 19% (inactive). With O=C(O)c1cc(=O)c2ccc(Cl)cc2[nH]1 the activity change, negative = inhibition was 9.46% (inactive) and -2.93% (inactive). In the case of C[C@H]1CC2C([C@@H](O)C[C@@]3(C)C2CC[C@]3(O)C(=O)CO)[C@@]2(C)C=CC(=O)C=C12 (stereo partly drawn), the activity change, negative = inhibition is reported as 5.02% (inactive). For CC(=O)c1cnc2ccc(-c3cc(Cl)c(O)c(Cl)c3)nc2c1NC1CCC(CN(C)C)CC1 (stereo not drawn), the activity change, negative = inhibition was -87.5% (active). With CN(Cc1cnc2nc(N)nc(N)c2n1)c1ccc(C(=O)NC(CCC(=O)O)C(=O)O)cc1 (stereo not drawn) the activity change, negative = inhibition was -57.2% (inactive) and 1.6% (inactive). With C#C[C@]1(OC(C)=O)CC[C@H]2[C@@H]3CCC4=C[C@@H](OC(C)=O)CC[C@@H]4[C@H]3CC[C@@]21C the activity change, negative = inhibition was -38.3% (inactive) and 1.4% (inactive). In the case of CC(C)C[C@H](N[C@@H](Cc1cncn1Cc1cc(Cl)cc(Cl)c1)C(=O)O)C(=O)O, the activity change, negative = inhibition is reported as 6.67% (inactive). For CC(=O)Nc1cccc(-n2c(=O)n(C3CC3)c(=O)c3c(Nc4ccc(I)cc4F)n(C)c(=O)c(C)c32)c1, the activity change, negative = inhibition was 19.3% (inactive). For CC(C)(CO)C(O)C(=O)NCCC(=O)NCCSSCCNC(=O)CCNC(=O)C(O)C(C)(C)CO (stereo not drawn), the activity change, negative = inhibition was 0.59% (inactive). In the case of COc1c/c(=C2\C=c3ccccc3=N2)[nH]/c1=C\c1[nH]c(C)cc1C, the activity change, negative = inhibition is reported as -83.5% (active). With COc1ccc(C(=O)NCc2cccnc2)cc1C(=O)NCc1cccnc1 the activity change, negative = inhibition was 7.12% (inactive). In the case of C/C(=N\NC(=S)N1CCC1)c1ccccn1, the activity change, negative = inhibition is reported as -84.6% (active). In the case of O=c1[nH]cnc2nc[nH]c12, the activity change, negative = inhibition is reported as 7.14% (inactive). With CC(=O)O[C@@H]1CC2C(C)(C)C(=O)C3OC3[C@]2(C)C2CC[C@@]3(C)[C@H](c4ccoc4)OC(=O)C4OC43[C@@]21C (stereo partly drawn) the activity change, negative = inhibition was 26.1% (inactive). In the case of COC(=O)[C@@H]1CC(=O)O[C@H](C)C/C=C/C=C/[C@H](O)[C@H](C)C[C@H](CC=O)[C@H](OC2O[C@H](C)[C@@H](OC3C[C@@](C)(O)[C@@H](OC(=O)CC(C)C)[C@H](C)O3)[C@H](N(C)C)[C@H]2O)[C@H]1OC (stereo partly drawn), the activity change, negative = inhibition is reported as -63.5% (inactive). For O=C(O)CCCN1CCC(O[C@@H](c2ccc(Cl)cc2)c2ccccn2)CC1, the activity change, negative = inhibition was 24.8% (inactive). For S=P(N1CC1)(N1CC1)N1CC1, the activity change, negative = inhibition was 7.66% (inactive). For C=C1c2c(Cl)ccc(O)c2C(=O)C2C(=O)[C@]3(O)C(=O)C(C(N)=O)C(=O)[C@@H](N(C)C)[C@@H]3[C@@H](O)[C@H]12 (stereo partly drawn), the activity change, negative = inhibition was -9.94% (inactive) and 7.28% (inactive).
